Reference: the supplement of paper PMC10849652
About 8,800 targets were measured; listed, in parts, are those with a hit and a random draw of the rest. About 0.5% of all pairs of compound and target were hits. Values without a mark were called inactive.

Key:
Assay in all cases: log2 fold change, soluble protein after heating vs DMSO (PISA); higher = thermal stabilisation; K562 lysate, 10 uM; active = over 0.2 and 3.5 SD of the protein, either way, in both replicates (recomputed)
ibrutinib = compound: C=CC(=O)N1CCC[C@@H](n2nc(-c3ccc(Oc4ccccc4)cc3)c3c(N)ncnc32)C1 [ibrutinib]
Outline: (§1)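 K562 pellets were dounce-homogenised in PBS pH 7.4 with 1 mM MgCl2, and the crude extract at 1 mg/mL protein was treated with 10 μM compound for 30 min. Aliquots were heated for 3 min across 48°C-58°C, pooled, and brought to 0.5% NP-40 at 4°C; soluble protein was the supernatant after 21,000xg for 90 min. Soluble protein was quantified by TMTpro 16plex LC-MS/MS with channel sums equalised, and reported as log2 fold change in thermal stability against DMSO controls, with values from duplicates.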

[1] = compound: CC(=O)c1cnc2ccc(-c3cc(Cl)c(O)c(Cl)c3)nc2c1N[C@H]1CC[C@H](CN(C)C)CC1
Outline: as §1

ralimetinib = compound: CC(C)(C)Cn1c(N)nc2ccc(-c3[nH]c(C(C)(C)C)nc3-c3ccc(F)cc3)nc21 [ralimetinib]
Outline: as §1

[2] = compound: CC(C)(O)CC(=O)NCCn1ccc2ncnc(Nc3ccc(Oc4cccc(C(F)(F)F)c4)c(Cl)c3)c21
Outline: as §1

[3] = compound: CC(C)C1=C2N=C(C=C(N2N=C1)NCC3=CC=CC=C3)NCCCCCCN
Outline: as §1

[4] = compound: CC1=C(C(CC(=O)N1)C2=CC=C(C=C2)C(F)(F)F)C(=O)NC3=C(C=C4C(=C3)C=NN4)F
Outline: as §1

[5] = compound: CC1=C(C2=C(C=C1)C(=O)C3=CC=CC=C3N2CCCN)C
Outline: as §1

[6] = compound: CC1=C(C=C(C=C1)NC(=O)C2=CC(=CC=C2)C(C)(C)C#N)NC3=CC4=C(C=C3)N=CN(C4=O)C
Outline: as §1

[7] = compound: CC1=C(C=C(C=C1)NC(=O)C2=CC(=CC=C2)N(C)C)NC(=O)C3=CC=C(C=C3)O
Outline: as §1

[8] = compound: CC1=CC=C(C=C1)SC2=C3C=C(SC3=CN=C2)C(=O)N
Outline: as §1

vemurafenib = compound: CCCS(=O)(=O)Nc1ccc(F)c(C(=O)c2c[nH]c3ncc(-c4ccc(Cl)cc4)cc23)c1F [vemurafenib]
Outline: as §1

[9] = compound: CCCS(=O)(=O)Nc1ccc(F)c(C(=O)c2c[nH]c3ncc(Cl)cc23)c1F
Outline: as §1

barasertib = compound: CCN(CCCOc1ccc2c(Nc3cc(CC(=O)Nc4cccc(F)c4)[nH]n3)ncnc2c1)CCOP(=O)(O)O [barasertib]
Outline: as §1

[10] = compound: CC[C@@H]1C(=O)N(C)c2cnc(Nc3ccc(C(=O)NC4CCN(C)CC4)cc3OC)nc2N1C1CCCC1
Outline: as §1

volasertib = compound: CC[C@@H]1C(=O)N(C)c2cnc(Nc3ccc(C(=O)N[C@H]4CC[C@H](N5CCN(CC6CC6)CC5)CC4)cc3OC)nc2N1C(C)C [volasertib]
Outline: as §1

[11] = compound: CCn1c(C(=O)N(C2CC2)C2CC2)cc2c3c(ncn3C)c(Nc3cc(C)n(C)n3)nc21
Outline: as §1

[12] = compound: CCn1cc(-c2ccnc3[nH]c(-c4cccc(CN(C)C)c4)cc23)c(-c2ccc(NC(=O)N(C)C)cc2)n1
Outline: as §1

[13] = compound: CN1CCC(CNc2ccc3ncc(-c4cccc(OC(F)(F)F)c4)n3n2)CC1
Outline: as §1

saracatinib = compound: CN1CCN(CCOc2cc(OC3CCOCC3)c3c(Nc4c(Cl)ccc5c4OCO5)ncnc3c2)CC1 [saracatinib]
Outline: as §1

sotrastaurin = compound: CN1CCN(c2nc(C3=C(c4c[nH]c5ccccc45)C(=O)NC3=O)c3ccccc3n2)CC1 [sotrastaurin]
Outline: as §1

Chain of UniProt Q13616 (Q13616 whole entry, looked up): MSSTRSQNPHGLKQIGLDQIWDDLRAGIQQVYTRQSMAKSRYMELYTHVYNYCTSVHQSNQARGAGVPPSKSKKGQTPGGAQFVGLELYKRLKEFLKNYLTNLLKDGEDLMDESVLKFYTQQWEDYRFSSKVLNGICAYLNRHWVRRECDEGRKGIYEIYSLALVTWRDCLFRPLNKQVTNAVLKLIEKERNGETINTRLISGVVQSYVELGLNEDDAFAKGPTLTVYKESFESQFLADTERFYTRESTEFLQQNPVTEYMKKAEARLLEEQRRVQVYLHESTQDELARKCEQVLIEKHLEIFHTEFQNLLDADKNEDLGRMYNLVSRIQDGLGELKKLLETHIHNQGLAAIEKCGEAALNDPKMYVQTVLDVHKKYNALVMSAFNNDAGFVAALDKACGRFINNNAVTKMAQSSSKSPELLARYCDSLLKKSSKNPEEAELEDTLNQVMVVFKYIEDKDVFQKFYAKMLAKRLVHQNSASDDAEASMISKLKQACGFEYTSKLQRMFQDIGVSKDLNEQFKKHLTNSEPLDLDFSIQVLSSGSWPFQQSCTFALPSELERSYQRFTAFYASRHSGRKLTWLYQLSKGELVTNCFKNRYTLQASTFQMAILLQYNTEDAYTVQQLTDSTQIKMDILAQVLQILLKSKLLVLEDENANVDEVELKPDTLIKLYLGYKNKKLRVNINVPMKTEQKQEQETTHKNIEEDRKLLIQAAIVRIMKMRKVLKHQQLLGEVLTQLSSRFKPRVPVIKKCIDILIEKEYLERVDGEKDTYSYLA
Chain of UniProt Q9UHI6 (Q9UHI6 whole entry, looked up): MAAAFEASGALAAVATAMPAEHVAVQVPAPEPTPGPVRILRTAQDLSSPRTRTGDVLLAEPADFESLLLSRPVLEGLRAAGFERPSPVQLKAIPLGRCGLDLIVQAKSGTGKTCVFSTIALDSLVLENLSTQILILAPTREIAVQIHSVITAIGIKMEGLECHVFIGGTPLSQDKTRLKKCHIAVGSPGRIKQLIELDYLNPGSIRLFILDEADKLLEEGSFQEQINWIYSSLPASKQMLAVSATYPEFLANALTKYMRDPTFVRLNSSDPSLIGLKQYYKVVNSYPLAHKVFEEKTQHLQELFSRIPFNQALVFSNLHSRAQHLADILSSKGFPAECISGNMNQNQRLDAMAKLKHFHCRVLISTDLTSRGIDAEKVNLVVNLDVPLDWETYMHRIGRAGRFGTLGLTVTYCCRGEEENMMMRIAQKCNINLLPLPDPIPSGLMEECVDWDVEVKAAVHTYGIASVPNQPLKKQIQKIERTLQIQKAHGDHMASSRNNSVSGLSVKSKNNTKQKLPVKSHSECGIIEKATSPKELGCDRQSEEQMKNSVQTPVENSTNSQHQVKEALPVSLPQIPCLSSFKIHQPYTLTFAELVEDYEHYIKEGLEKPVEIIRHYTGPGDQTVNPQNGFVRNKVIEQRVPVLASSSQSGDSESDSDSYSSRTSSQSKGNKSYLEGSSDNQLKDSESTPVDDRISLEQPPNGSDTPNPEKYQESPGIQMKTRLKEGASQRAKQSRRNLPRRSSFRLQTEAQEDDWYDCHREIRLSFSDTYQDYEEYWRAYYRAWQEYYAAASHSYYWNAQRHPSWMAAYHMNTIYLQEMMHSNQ
Chain of UniProt P14868 (P14868 whole entry, looked up): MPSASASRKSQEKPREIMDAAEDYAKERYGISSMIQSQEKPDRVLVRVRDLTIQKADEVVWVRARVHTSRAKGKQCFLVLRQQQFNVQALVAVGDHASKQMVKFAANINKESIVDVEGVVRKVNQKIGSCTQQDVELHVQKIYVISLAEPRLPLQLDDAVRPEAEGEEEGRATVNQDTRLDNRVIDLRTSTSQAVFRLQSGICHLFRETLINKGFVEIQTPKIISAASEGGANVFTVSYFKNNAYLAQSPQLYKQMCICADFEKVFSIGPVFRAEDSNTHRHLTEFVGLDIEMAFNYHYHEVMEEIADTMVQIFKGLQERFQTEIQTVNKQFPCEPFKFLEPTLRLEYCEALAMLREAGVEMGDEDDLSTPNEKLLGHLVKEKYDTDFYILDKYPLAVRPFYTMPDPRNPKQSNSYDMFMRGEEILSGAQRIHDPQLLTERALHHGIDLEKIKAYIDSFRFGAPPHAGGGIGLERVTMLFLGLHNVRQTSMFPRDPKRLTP
Chain of UniProt Q9Y2V7 (Q9Y2V7 whole entry, looked up): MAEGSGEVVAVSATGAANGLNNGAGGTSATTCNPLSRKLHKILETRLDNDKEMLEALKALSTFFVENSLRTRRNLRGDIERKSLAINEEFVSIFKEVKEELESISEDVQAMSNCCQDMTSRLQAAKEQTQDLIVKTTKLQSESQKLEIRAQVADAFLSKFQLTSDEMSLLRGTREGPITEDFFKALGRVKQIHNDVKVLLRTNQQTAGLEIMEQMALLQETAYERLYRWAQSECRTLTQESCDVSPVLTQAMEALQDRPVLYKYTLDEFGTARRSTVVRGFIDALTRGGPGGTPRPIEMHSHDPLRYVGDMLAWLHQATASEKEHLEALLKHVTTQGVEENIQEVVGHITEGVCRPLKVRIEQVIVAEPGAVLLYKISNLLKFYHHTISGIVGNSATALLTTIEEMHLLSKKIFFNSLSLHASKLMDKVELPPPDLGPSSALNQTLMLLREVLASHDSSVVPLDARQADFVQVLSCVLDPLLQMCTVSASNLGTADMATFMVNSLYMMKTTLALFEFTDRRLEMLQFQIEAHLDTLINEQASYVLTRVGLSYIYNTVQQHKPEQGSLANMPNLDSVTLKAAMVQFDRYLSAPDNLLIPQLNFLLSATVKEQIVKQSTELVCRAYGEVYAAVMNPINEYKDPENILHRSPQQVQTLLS
Chain of UniProt Q92796 (Q92796 whole entry, looked up): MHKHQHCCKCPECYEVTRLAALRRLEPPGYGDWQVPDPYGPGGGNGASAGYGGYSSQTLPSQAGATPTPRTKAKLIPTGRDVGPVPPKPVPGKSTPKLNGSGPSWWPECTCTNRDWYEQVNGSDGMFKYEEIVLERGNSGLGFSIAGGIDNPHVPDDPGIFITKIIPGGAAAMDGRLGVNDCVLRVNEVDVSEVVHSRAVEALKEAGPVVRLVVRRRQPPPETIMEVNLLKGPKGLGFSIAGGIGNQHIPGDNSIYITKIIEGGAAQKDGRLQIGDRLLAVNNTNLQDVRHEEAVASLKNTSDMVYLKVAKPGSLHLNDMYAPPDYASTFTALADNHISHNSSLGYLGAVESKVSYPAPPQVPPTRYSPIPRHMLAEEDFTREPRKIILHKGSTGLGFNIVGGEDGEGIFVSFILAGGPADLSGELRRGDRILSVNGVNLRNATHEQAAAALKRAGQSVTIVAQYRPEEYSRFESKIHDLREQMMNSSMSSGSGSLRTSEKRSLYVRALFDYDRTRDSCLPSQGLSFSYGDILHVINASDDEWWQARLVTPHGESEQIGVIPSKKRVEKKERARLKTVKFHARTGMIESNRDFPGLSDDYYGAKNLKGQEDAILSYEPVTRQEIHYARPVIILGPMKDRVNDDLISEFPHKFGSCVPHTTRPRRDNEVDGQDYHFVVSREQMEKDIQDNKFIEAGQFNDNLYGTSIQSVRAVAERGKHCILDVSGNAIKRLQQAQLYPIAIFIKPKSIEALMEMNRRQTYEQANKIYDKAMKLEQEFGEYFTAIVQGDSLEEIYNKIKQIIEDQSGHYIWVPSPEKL
Chain of UniProt P57737 (P57737 whole entry, looked up): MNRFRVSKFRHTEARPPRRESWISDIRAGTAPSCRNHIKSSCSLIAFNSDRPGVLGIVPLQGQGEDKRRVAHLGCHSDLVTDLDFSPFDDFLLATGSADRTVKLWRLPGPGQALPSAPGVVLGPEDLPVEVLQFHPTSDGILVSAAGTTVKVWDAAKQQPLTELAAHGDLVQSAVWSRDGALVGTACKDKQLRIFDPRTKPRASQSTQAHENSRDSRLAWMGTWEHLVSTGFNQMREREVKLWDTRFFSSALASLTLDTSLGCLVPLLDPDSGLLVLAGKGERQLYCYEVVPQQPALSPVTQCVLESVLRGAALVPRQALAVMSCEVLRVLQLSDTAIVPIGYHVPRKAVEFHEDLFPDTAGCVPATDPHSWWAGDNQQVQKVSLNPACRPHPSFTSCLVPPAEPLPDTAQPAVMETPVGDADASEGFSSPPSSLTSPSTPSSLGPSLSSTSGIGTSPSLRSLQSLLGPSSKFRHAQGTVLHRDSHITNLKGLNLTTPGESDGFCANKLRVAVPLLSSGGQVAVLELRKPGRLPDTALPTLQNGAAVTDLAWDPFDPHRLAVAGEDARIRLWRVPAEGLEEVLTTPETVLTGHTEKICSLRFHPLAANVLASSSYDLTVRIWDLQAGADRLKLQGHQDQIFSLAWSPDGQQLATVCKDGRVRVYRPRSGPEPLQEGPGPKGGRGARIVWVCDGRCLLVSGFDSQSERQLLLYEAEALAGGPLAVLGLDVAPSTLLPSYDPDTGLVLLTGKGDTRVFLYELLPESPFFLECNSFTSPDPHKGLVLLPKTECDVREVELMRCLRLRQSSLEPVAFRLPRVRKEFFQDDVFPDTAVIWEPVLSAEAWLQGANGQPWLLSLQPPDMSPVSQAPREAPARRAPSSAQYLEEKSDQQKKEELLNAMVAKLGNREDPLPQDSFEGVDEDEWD
Chain of UniProt Q96MX0 (Q96MX0 whole entry, looked up): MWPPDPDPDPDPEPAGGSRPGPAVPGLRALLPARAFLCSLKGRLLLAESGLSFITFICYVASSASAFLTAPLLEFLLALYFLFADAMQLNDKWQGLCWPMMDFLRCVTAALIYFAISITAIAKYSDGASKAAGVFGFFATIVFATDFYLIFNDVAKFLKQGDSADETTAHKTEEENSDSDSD
Chain of UniProt Q92564 (Q92564 whole entry, looked up): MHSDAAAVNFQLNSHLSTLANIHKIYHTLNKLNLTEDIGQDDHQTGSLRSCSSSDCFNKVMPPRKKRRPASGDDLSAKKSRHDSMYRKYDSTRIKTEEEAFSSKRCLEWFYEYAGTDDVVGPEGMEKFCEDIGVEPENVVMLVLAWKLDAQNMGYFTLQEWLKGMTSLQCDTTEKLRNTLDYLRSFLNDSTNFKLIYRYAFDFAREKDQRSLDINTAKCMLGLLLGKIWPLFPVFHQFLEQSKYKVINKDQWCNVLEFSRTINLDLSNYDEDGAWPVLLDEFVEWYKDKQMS

Target | log2 fold change (ibrutinib) | log2 fold change [1] | log2 fold change (ralimetinib) | log2 fold change [2] | log2 fold change [3] | log2 fold change [4] | log2 fold change [5] | log2 fold change [6] | log2 fold change [7] | log2 fold change [8] | log2 fold change (vemurafenib) | log2 fold change [9] | log2 fold change (barasertib) | log2 fold change [10] | log2 fold change (volasertib) | log2 fold change [11] | log2 fold change [12] | log2 fold change [13] | log2 fold change (saracatinib) | log2 fold change (sotrastaurin)
CORO7 isoform 3 (UniProt P57737) | -0.01 | 0.002 | 0.016 | 0.031 | 0.009 | -0.013 | -0.006 | -0.006 | 0.02 | 0.005 | 0.031 | 0.013 | 0.008 | -0.042 | -0.01 | 0.016 | 0.044 | -0.175 | 0.004 | 0.008
CKM (UniProt P06732) | -0.002 | 0.056 | 0.046 | -0.076 | 0.002 | -0.001 | -0.029 | 0.044 | 0.005 | -0.02 | 0.072 | -0.018 | -0.018 | 0.086 | -0.084 | -0.039 | -0.574 (active) | 0.17 | -0.014 | 0.086
DNAJC3 (UniProt Q13217) | 0.009 | -0.004 | -0.022 | 0.007 | -0.021 | 0.024 | 0.006 | -0.011 | -0.054 | -0.018 | -0.016 | 0.009 | 0.006 | 0.023 | -0.004 | 0.082 | 0.016 | -0.076 | 0.008 | -0.109
DLGAP5 (UniProt Q15398) | 0.004 | 0.02 | -0.018 | 0.005 | -0.036 | -0.009 | -0.007 | -0.012 | 0.016 | -0.003 | 0.01 | 0.009 | 0.007 | -0.018 | -0.013 | 0 | -0.024 | 0.019 | 0.013 | -0.004
DDX20 (UniProt Q9UHI6) | -0.01 | 0.017 | 0.029 | -0.029 | -0.03 | -0.011 | 0.004 | -0.006 | 0.044 | 0.01 | -0.058 | 0.018 | 0.011 | -0.087 | -0.061 | 0.036 | -0.037 | -0.094 | 0.036 | 0.004
DCUN1D4 isoform 3 (UniProt Q92564) | 0.064 | 0.078 | -0.033 | -0.057 | 0.018 | -0.009 | -0.078 | -0.027 | 0.029 | -0.059 | 0.066 | 0.075 | -0.027 | -0.321 (active) | 0.049 | -0.02 | -0.036 | 0.02 | 0.005 | 0.028
CMTM3 (UniProt Q96MX0) | -0.036 | 0.036 | 0.093 | 0.104 | -0.022 | 0.052 | -0.06 | 0.06 | -0.039 | -0.016 | 0.053 | -0.014 | -0.04 | -0.089 | 0.014 | 0.03 | 0.053 | -0.055 | 0.012 | -0.005
COG6 (UniProt Q9Y2V7) | -0.003 | 0.005 | 0.016 | -0.059 | -0.028 | -0.017 | 0.016 | 0.004 | 0.033 | 0.021 | 0.062 | 0.013 | 0.072 | -0.004 | -0.046 | 0.015 | -0.116 | 0.017 | 0.073 | -0.017
DAZAP1 (UniProt Q96EP5) | -0.031 | -0.011 | -0.124 | 0.133 | -0.023 | -0.062 | -0.015 | -0.359 (active) | -0.031 | -0.009 | 0.036 | 0.043 | -0.017 | 0.016 | 0.011 | 0.065 | 0.129 | 0.032 | 0.003 | -0.109
DHRS11 (UniProt Q6UWP2) | 0.028 | -0.008 | 0.028 | -0.014 | 0.048 | -0.005 | -0.029 | 0.007 | 0.015 | 0.03 | 0.015 | 0.007 | 0 | -0.019 | -0.026 | 0.023 | -0.03 | 0.025 | 0.013 | 0.004
CNOT4 isoform 6 (UniProt O95628) | -0.004 | 0.021 | 0.033 | -0.007 | -0.003 | 0.049 | 0.037 | -0.281 (active) | -0.026 | 0.012 | -0.052 | 0.008 | -0.014 | 0.057 | 0.009 | 0.108 | -0.053 | 0 | 0.057 | -0.005
CUL1 (UniProt Q13616) | 0.02 | 0.005 | -0.004 | -0.016 | -0.018 | -0.014 | 0.016 | 0.02 | -0.001 | -0.01 | -0.008 | 0.001 | -0.011 | 0.034 | 0.029 | 0.004 | -0.013 | 0.029 | -0.023 | -0.029
DARS (UniProt P14868) | 0.009 | 0.021 | 0.049 | 0.04 | 0.001 | -0.003 | 0.027 | -0.019 | 0.026 | 0.053 | 0.02 | 0.021 | 0.021 | -0.099 | -0.043 | 0.062 | 0.026 | -0.012 | 0.018 | 0.011
DLG3 isoform 2 (UniProt Q92796) | 0.034 | 0.009 | 0.124 | 0.042 | -0.005 | 0.055 | -0.009 | -0.023 | -0.033 | 0.024 | 0.109 | 0.005 | 0.047 | -0.128 | -0.006 | -0.057 | -0.14 | 0.038 | 0.004 | 0.043
CIP2A (UniProt Q8TCG1) | 0.022 | 0.001 | 0.052 | -0.046 | -0.03 | 0.009 | 0.003 | 0 | 0.059 | -0.033 | 0.036 | 0.019 | 0.153 | 0.001 | -0.086 | 0.037 | -0.07 | -0.075 | 0.009 | 0.014
DPH5 isoform 5 (UniProt Q9H2P9) | 0.043 | -0.027 | -0.031 | 0 | 0.298 | -0.034 | -0.111 | -0.007 | -0.037 | 0.04 | 0.144 | 0.016 | -0.05 | 0.16 | 0.273 | -0.011 | 0.182 | 0.033 | -0.029 | 0.049
